# Laboratory results: PubChem BioAssay
# Active and inactive are the calls of the source.
# How the values were obtained:
# [1] = A549 cell viability effects, profiling panel, calcein-AM fluorescence, 48 h, basal (AID 1162); details: higher = more signal
# [2] = adipocyte viability effects, profiling panel, cell-based, 3T3-L1 adipocytes, calcein-AM fluorescence, 48 h, basal (AID 1163); details: 3T3-L1 adipocytes viability, higher = more signal
# [3] = HepG2 cell viability effects, profiling panel, calcein-AM fluorescence, 48 h, basal (AID 1164); details: higher = more signal
# [4] = MM1S cell viability effects, profiling panel, calcein-AM fluorescence, 48 h, basal (AID 1165); details: higher = more signal;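 further: viability of MM1S multiple myeloma cells under basal unstimulated conditions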
# [5] = basal RPMI8226 viability, no added stimulus, profiling panel, cell-based, calcein-AM fluorescence, 48 h, PK04 Diversity Set (AID 1166); details: RPMI8226 myeloma viability, higher = more signal;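 further: cells grown under basal conditions without added stimulus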
# [6] = basal HepG2 mitochondrial membrane potential changes, profiling panel, cell-based, JC-1 fluorescence, 24 h, 100 nL compound (AID 1167); details: higher = more signal
# [7] = basal 3T3-L1 adipocyte mitochondrial potential changes, profiling panel, cell-based, JC-1 fluorescence, 3T3-L1 adipocytes, 24 h, 100 nL compound (AID 1168); details: JC-1 mitochondrial fluorescence, higher = more signal, called active from +8 up or from −8 down
# [8] = basal RPMI8226 mitochondrial membrane potential changes, profiling panel, cell-based, JC-1 fluorescence, 24 h, 100 nL compound (AID 1169); details: RPMI8226 myeloma, JC-1 mitochondrial potential fluorescence, higher = more signal
# [9] = basal MM1S mitochondrial membrane potential changes, profiling panel, cell-based, JC-1 fluorescence, 24 h, 100 nL compound (AID 1170); details: higher = more signal
# [10] = A549 lung cancer cell viability effects, profiling panel, resazurin fluorescence, 24 h, PK04 Diversity Set (AID 1171); details: higher = more signal, called active from +8 up or from −8 down
# Further: test concentration not given here.
SMILES,z-score [1],z-score [2],z-score [3],z-score [4],z-score [5],z-score [6],z-score [7],z-score [8],z-score [9],z-score [10]
O=C1NC(=O)C2C1C=CC(C(O)C=Cc1ccc([N+](=O)[O-])cc1)N2Nc1ccccn1 (stereo not given),0.183,-1.49,0.324,-0.141,-0.411,-0.249,-0.304 (inactive),0.412,0.423,-0.355 (inactive)
CCOC(=O)C1=CC[C@@H](c2ccccc2)N(S(=O)(=O)c2ccc(C)cc2)[C@H]1C,-1.54,-0.956,-1.21,-1.6,-1.77,3.96,0.775 (inactive),-0.198,-1.22,0.0723 (inactive)
CO[C@H]1COC(=O)CC=C[C@H](C)[C@@H](OC)COC(=O)CC=C[C@@H]1C,1.09,0.569,1.06,0.244,0.859,1.36,0.425 (inactive),-0.36,0.758,0.99 (inactive)
O=C1OCC=C[C@H]2OC34C=CCN(Cc5ccccc5)C(=O)[C@H]3N(CCO)C(=O)[C@@H]4[C@@H]12 (stereo not given in full),0.125,0.474,-0.885,1.12,0.44,-0.255,0.367 (inactive),-0.0019,-0.216,0.54 (inactive)
CC(=O)NCCCC[C@@H]1NC(=O)[C@@H]2C[C@H](C(=O)NCc3ccc(F)cc3)[C@H](c3cccc(OCCO)c3)N2C1=O,0.53,0.0222,0.64,-0.0893,-0.12,-0.0575,-0.568 (inactive),-0.3,-0.513,-0.12 (inactive)
C=CC[C@]1(C(=O)O)N=C(c2ccc(OCCCO)cc2)O[C@H]1c1ccccc1N=[N+]=[N-],0.144,0.722,-0.489,-2.19,-0.0144,0.0206,0.504 (inactive),-0.837,-0.783,0.909 (inactive)
CN(C)CCCC[C@@H]1NC(=O)[C@@H]2C[C@H](C(=O)NCCCCCNC(=O)CS)[C@H](c3ccc(O)cc3)N2C1=O,0.748,0.387,-1.02,-0.0855,0.262,1.61,0.642 (inactive),-0.238,0.422,-0.207 (inactive)
CC(=O)NCCCC[C@@H]1NC(=O)[C@@H]2C[C@H](C(=O)NCCCCCNC(=O)CS)[C@H](c3ccc(O)cc3)N2C1=O,1.69,0.349,-0.0748,0.372,1.33,1.36,0.985 (inactive),-0.418,-0.559,1.46 (inactive)
C#CCNC(/C=C/c1ccccc1)CO (stereo not given),-0.165,-0.239,-0.624,-0.295,-0.987,-1.02,0.308 (inactive),0.38,-0.323,0.234 (inactive)
COc1cc(Cc2cc3c(c(CCc4ccccc4)n2)[Si](C(C)C)(C(C)C)OC3)cc(OC)c1OC,0.557,-1.22,-0.202,-2.17,-4.13,0.756,-0.411 (inactive),-0.799,-0.234,2.12 (inactive)
C[C@@H]1CC[C@H]2C(=O)N3CCC[C@H]3C(=O)N2[C@H]1c1ccc(Br)cc1,1.09,-0.0296,0.0327,0.517,0.0262,0.412,1.02 (inactive),-0.167,0.324,0.673 (inactive)
O=C(NCC(F)(F)F)[C@@H]1c2ccccc2C(=O)N(Cc2ccccc2Cl)[C@H]1c1ccc(CO)cc1,1.25,-0.0448,0.343,0.189,-0.317,1.48,-0.198 (inactive),-0.65,0.499,1.26 (inactive)
CO[C@@H]1COC(=O)[C@H](C)NC(=O)CC=C[C@@H](C)[C@H](NS(=O)(=O)c2ccc(C)cc2)COC(=O)CC=C[C@@H]1C,0.286,0.624,0.129,0.287,-0.0803,0.596,0.523 (inactive),-0.296,0.203,0.589 (inactive)
C=C(C)[C@@H]1CC=C(C(O)C2C=CC3C(=O)NC(=O)C3N2Nc2ccccn2)CC1 (stereo not given in full),-0.592,-1.11,-0.914,0.0217,-0.97,-1.66,0.344 (inactive),0.921,-0.0607,-0.981 (inactive)
C=CCN1C(=O)[C@@]2(O[C@@H](CCn3cc([C@H](O)c4ccccc4)nn3)[C@H]([Si](C)(C)c3ccc(OC)cc3)[C@H]2C)c2cc(N3CCOC3=O)ccc21,-0.873,3.06,-1.2,-1.81,-1.93,1.09,1.92 (inactive),-0.376,0.753,-1.97 (inactive)
C=CCNC(=O)[C@H]1[C@@H]2C(=O)O[C@@H](c3ccccc3)[C@@H](c3ccccc3)N2[C@@H](c2ccccc2OCCO)[C@]12C(=O)N(C(=O)OCCOC)c1ccc(C#CCC(C(=O)OC)C(=O)OC)cc12,0.208,2.2,0.128,-2.95,-3.66,0.348,1.54 (inactive),-1.02,-1.35,-0.131 (inactive)

SMILES,z-score [1],z-score [2],z-score [3],z-score [4],z-score [5],z-score [6],z-score [7],z-score [8],z-score [9],z-score [10]
COc1cccc([C@H]2N[C@H](C(=O)O)CC[C@@H]2C)c1,0.0912,2.03,-0.175,0.543,-1.36,1.16,0.75 (inactive),-0.358,0.632,-0.336 (inactive)
C=CCNC(=O)[C@H]1[C@@H]2C(=O)O[C@@H](c3ccccc3)[C@@H](c3ccccc3)N2[C@@H](c2ccccc2OCCO)[C@]12C(=O)N(C(=O)OCCOC)c1ccc(C#CCNC(N)=O)cc12,0.883,1.68,-0.127,-1.13,-0.66,0.208,1.39 (inactive),-0.711,-0.616,1.13 (inactive)
C=C(CCCC)/C(=C/C[C@H](OC(=O)c1ccncc1)c1cccc(OCCO)c1)c1cc(C(=O)OC)ccc1OC,0.215,2.52,0.0827,-1.78,-1.93,4.13,-0.174 (inactive),-0.337,-0.342,2.6 (inactive)
CO[C@H]1O[C@H](CO)[C@@H](OC(=O)CCc2ccccc2)[C@@H]2OC(=O)[C@H](Cc3cccc(Br)c3)C/C=C/C[C@@H](Cc3cccc(Br)c3)C(=O)O[C@@H]12,1.28,1.22,2.26,1.15,1.6,1.01,1.6 (inactive),-0.359,1.18,0.844 (inactive)
CC[C@@H]1C=C(C(=O)O)[C@H](c2ccccc2)N1S(=O)(=O)c1ccc([N+](=O)[O-])cc1,-0.353,-0.49,0.271,0.0363,0.0806,0.414,-0.375 (inactive),0.769,-0.877,0.0551 (inactive)
C=CC[C@]1(C(=O)NCC(O)CO)N=C(c2ccc(OCCCO)cc2)O[C@H]1c1ccccc1 (stereo not given in full),0.495,0.991,0.417,-0.176,0.213,-0.0851,-0.386 (inactive),-0.895,0.334,0.912 (inactive)
O=C1C2C=CC(C(O)C#Cc3ccccc3)N(Nc3ccccc3)C2C(=O)N1c1ccccc1 (stereo not given),-0.284,-1.26,-0.374,0.0195,-0.619,-1.53,-0.869 (inactive),-0.449,-0.41,0.0504 (inactive)
CO[C@H]1COC(=O)[C@@H](C)COC(=O)[C@H](Cc2ccccc2)NC(=O)CC=C[C@H]1C,-0.0475,0.838,0.53,-0.0069,-0.602,0.756,0.906 (inactive),0.25,0.877,0.733 (inactive)
C=CCNC(=O)[C@@H]1[C@H]2C(=O)O[C@H](c3ccccc3)[C@H](c3ccccc3)N2[C@H](c2ccc(OCCO)cc2)[C@@]12C(=O)N(C(=O)OCCOC)c1ccc(C#CC3(O)CCCCCC3)cc12,0.0803,3.14,-1.53,-1.07,-1.16,-1.43,0.738 (inactive),-0.814,-1.05,0.338 (inactive)
C=CCN1C(=O)[C@@]2(Cc3ccccc3)N=C(c3ccc(OCCCO)cc3)O[C@H]2c2ccccc21,-1.38,1.56,-1.82,-2.95,-3.94,-2.07,1.58 (inactive),-1.11,-2.14,-1.36 (inactive)
C=C(CCCC)C(=O)CC[C@@H](OC(C)=O)c1ccccc1OCCO,0.509,-0.0795,-0.54,-2.62,-1.67,-0.684,1.08 (inactive),-0.76,0.93,0.288 (inactive)
CCN1C(C)=C(C(=O)OC)[C@@H](c2ccccc2)N2C(=O)[C@@]3(C(=O)OC)O[C@@]12[C@@H]1C(=O)CCC[C@@H]13,-0.195,0.955,-0.369,0.853,0.476,0.638,0.881 (inactive),0.538,0.29,0.282 (inactive)
CCC(=O)[C@]12O[C@@]3([C@@H]4C(=O)OCC[C@@H]41)N(CC)C(C)=C(C(=O)OC)[C@@H](c1ccccc1)N3C2=O,0.569,1.77,0.0496,-0.868,-1.8,0.684,0.112 (inactive),-0.537,0.541,-0.257 (inactive)
C[C@H]1COC(=O)[C@H](Cc2ccccc2)NC(=O)[C@@H](C)COC(=O)[C@H](Cc2ccccc2)NC1=O,-0.429,1.27,0.0613,0.244,1.03,0.827,0.382 (inactive),-0.405,0.0881,0.512 (inactive)
[N-]=[N+]=NCc1ccccc1[C@H]1OC(c2ccc(OCCCO)cc2)=N[C@@]1(Cc1ccccc1N=[N+]=[N-])C(=O)NCc1ccccc1,-0.741,0.236,-0.946,-2.4,-3.8,0.37,-0.296 (inactive),-1.02,-1.38,0.0642 (inactive)
O=C(NCc1ccccc1)[C@@]1(Cc2ccccc2)COC(c2ccc(OCCCO)cc2)=N1,-1.65,-2.05,-2.78,-3.58,-3.06,-2.97,0.558 (inactive),-1.06,-2.9,-2.77 (inactive)
